Results on 5 compounds are retold here after PubChem BioAssay AID493212 (National Center for Advancing Translational Sciences (NCATS), 2011).

This is one part of the list. Records with an inconclusive call do not appear. Calls of active or inactive are those of the source. Calls follow the shape of the dose curve; as a rule, active = well fitted inhibition curve with a large enough effect; inconclusive = small, poorly fitted or top-dose-only effect; inactive = no such curve, though single readings can be large or run the other way.

In the assay the target is Lysine-specific demethylase 4E (Homo sapiens) (UniProt B2RXH2). As to the kind of experiment: Inhibitors of Human Jumonji Domain Containing 2E (JMJD2E): 8HQs - Round 1. The settings on record: FDH-coupled NADH fluorescence (FDH is formaldehyde dehydrogenase). From the text: The fine interplay among methylation states of several lysine residues on the tails of histone proteins is a major determinant of the transcriptional state of the associated DNA coding regions and is commonly referred to as the histone code. Histone lysine demethylases catalyze the removal of methyl groups from methylated lysine sidechains on histones H3 and H4, thus antagonizing the reactions catalyzed by histone lysine methyltransferases. […] In search for novel inhibitors of JMJD2E demethylase, a member of the largest set of histone demethylases belonging to the Fe(II) and 2-oxoglutarate oxygenase (2OG) superfamily, we performed a quantitative high-throughput screen (Inglese 2006) by using an assay which utilizes a trimethylated peptide substrate corresponding to a fragment of histone H3 (sequence ARKme3STGGK) with detection of the formaldehyde co-product in real time by a formaldehyde dehydrogenase (FDH) coupled reaction. FDH catalyzes oxidation of formaldehyde to formic acid with the concomitant reduction of the non-fluorescent beta-nicotinamide adenine dinucleotide hydrate (NAD+) cofactor to the fluorescent NADH co-product. This assay is a following of SAR around 8-hydroxyquinoline-based inhibitors of JMJD2E. References: Inglese, J., Auld, D., Jadhav, A., Johnson, R., Simeonov, A., Yasgar, A., Zheng, W. and Austin, C. Proc Natl Acad Sci USA 2006, 103, 11473-11478. N. R. Rose, S. S. Ng, J. Mecinovic, B. M. Lienard, S. H. Bello, Z. Sun, M. A. McDonough, U. Oppermann and C. J. Schofield, J Med Chem, 2008, 51, 7053-7056. Sakurai, M., Rose, N., Schultz, L., Quinn, A., Jadhav, A., Ng, S., Oppermann, U., Schofield, C.J. and Simeonov, A. Mol BioSystems 2009, in press. S. Michael, D. Auld, C. Klumpp, A. Jadhav, W. Zheng, N. Thorne, C. Austin, J. Inglese and A. Simeonov, Assay Drug Dev Technol, 2008, 6, 637-657. Assay Provider: Structural Genomics Consortium [SGC] Screening Center PI: Austin, C.P. Screening Center: NIH Chemical Genomics Center [NCGC]
Sequence of Lysine-specific demethylase 4E (Homo sapiens) (B2RXH2 1-337 limits assumed): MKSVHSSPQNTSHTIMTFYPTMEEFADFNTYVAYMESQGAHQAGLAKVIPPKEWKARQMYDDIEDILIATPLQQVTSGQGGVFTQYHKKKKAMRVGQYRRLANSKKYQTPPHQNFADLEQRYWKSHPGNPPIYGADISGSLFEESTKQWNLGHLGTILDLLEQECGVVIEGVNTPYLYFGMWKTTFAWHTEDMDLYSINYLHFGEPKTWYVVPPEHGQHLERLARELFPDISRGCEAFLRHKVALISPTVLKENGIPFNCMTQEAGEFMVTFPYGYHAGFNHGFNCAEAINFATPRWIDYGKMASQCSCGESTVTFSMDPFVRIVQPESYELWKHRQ
Reagents and Controls: Ferrous ammonium sulfate, (+)-sodium L-ascorbate, beta-nicotinamide adenine dinucleotide hydrate (NAD+), Tween-20, formaldehyde dehydrogenase from P. putida (FDH), and disodium 2-oxoglutarate were from Sigma (St. Louis, MO). Black solid-bottom 384-well or 1,536-well assay plates were from Greiner Bio-One (Monroe, NC). Enzyme was supplied by Prof. Udo Oppermann, SGC-Oxford. The catalytic domain of human JMJD2E (residues 1-337) was produced as an N-terminally His6-tagged protein in E. coli, and purified by Ni-affinity chromatography and size-exclusion chromatography, and stored in HEPES 50 mM/ NaCl 500 mM pH 7.5, as reported in Rose 2008. The trimethylated histone peptide substrate ARK(me3)STGGK was synthesized and HPLC-purified by the Tufts University Core Facility (Boston, MA). Substrate solution (Sakurai 2009) contained 50 uM ARK(me3)STGGK, 0.00025 U/uL FDH, 50 uM 2-oxoglutarate, 250 uM NAD+, 1 mM ascorbate, and 10 uM ferrous ammonium sulfate. Controls and plate map: Buffer (150 mM HEPES pH 7.5 containing 0.01% Tween-20) in columns 3 and 4 as negative control (no enzyme) and 100 nM JMJD2E final concentration in columns 1,2, and 5-48. […] The plate was transferred to ViewLux imager where an initial reading using standard UV optics (Ex 340 nm, Em 450 nm) was obtained. The plate was then removed from the reader, incubated for 30 minutes at room temperature, and returned to the reader for a second fluorescence reading. […]
Take `CC(=O)NC(c1cccs1)c1cc(Cl)c2cccnc2c1O` (stereo not given): the Potency is 12.9 µM (active). The figure for `Nc1ccc(Nc2cc(O)c3ncccc3c2)cc1` is 32.4 µM (active). For `Oc1c(CN2CCCC2)cc(COCc2ccccc2)c2cccnc12`, the Potency was 5.01 µM (active). In the case of `Oc1ccc(/C=C/c2c(F)cccc2F)c2cccnc12`, the Potency is 8.91 µM (active). The figure for `Oc1cccc2cc(-c3ccncc3)cnc12` is 18.2 µM (active).
